Results taken from PubChem BioAssay (EPA / NIEHS).
Records with an inconclusive call do not appear. Activity calls are given as the source filed them. Rule for the calls: active = hit-call score of the fitted dose curve at least 0.9, where 1 is the maximum; inconclusive = response in the unintended direction; inactive = score below 0.9.

What follows are compounds tested against Glucocorticoid receptor (Homo sapiens) (UniProt P04150) (assay: ATG_GR_TRANS: Attagene TRANS-FACTORIAL HepG2 Assay for human Glucocorticoid Receptor (GR) (AID 2282978;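 note: activators score as hits since higher reporter transcript over DMSO is fitted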)). Details: HepG2 Attagene TRANS GR reporter, mRNA transcription.
Protocol: ATG_TRANS is a cell-based, multiplexed-readout assay that uses HepG2, a human liver cell line, with measurements taken at 24 hours after chemical dosing in a 24-well plate.ATG_GR_TRANS is one of 30 assay component(s) measured or calculated from the ATG_TRANS assay. It is designed to make measurements of mRNA induction, a form of inducible reporter, as detected with fluorescence intensity signals by Reverse transcription polymerase chain reaction (RT-PCR) and Capillary electrophoresis technology.Data from the assay component ATG_GR_TRANS was analyzed into 1 assay endpoint. This assay endpoint, ATG_GR_TRANS, was analyzed in the positive analysis fitting direction relative to DMSO as the negative control and baseline of activity. Using a type of inducible reporter, measures of mRNA for gain-of-signal activity can be used to understand the reporter gene at the transcription factor-level as they relate to the gene NR3C1. Furthermore, this assay endpoint can be referred to as a primary readout, because this assay has produced multiple assay endpoints where this one serves a reporter gene function. To generalize the intended target to other relatable targets, this assay endpoint is annotated to the nuclear receptor intended target family, where the subfamily is steroidal.
Human liver HepG2 cells are transiently transfected with multiple reporter transcription units (MRTUs) in 6-well plates using FuGene 6 reagent (Roche; 3 ml FuGene/1 mg DNA). The MRTU constructs are regulated by a cis-regulating element (promoter). […] A major difference between the CIS and TRANS system is that in CIS activities of endogenous TFs are measured, whereas the TRANS assay evaluates changes in activities of exogenous, chimeric NR-Gal4 proteins. […] At the end of 24 hour incubation, total RNA was isolated using TriZol reagent (Invitrogen). The isolated RNA is then reverse-transcribed using oligo(dT) primer and Mo-MLV reverse transcriptase (Invitrogen) with DNAse I (Ambion) treatment for 30 min. The one-tenth of the produced cDNA was amplified by PCR using Taq DNA polymerase (Invitrogen) and two reporter sequence-specific primers. The PCR products were fluorescently labeled by primer extension with 6-arboxyfluorescein (6-FAM) 5'-labeled reporter sequence-specific primer (2 min at 95 C, 20 s at 68 C and 10 min at 72 C) and these products were digested with 5U of HpaI (New England Biolabs) for 2h at 37 C. The fragments were purified using Qiaquick PCR columns (Qiagen), analyzed on an ABI 3130xL genetic analyzer (Applied Biosystems) with peak positions identified by using a set of X-rhodamine (ROX)-labeled MapMarker1000 molecular weight standards (BioVentures). The raw capillary electrophoresis data was processed using Attagraph software (Attagene).

Chain of Glucocorticoid receptor (Homo sapiens) (P04150 whole entry, looked up): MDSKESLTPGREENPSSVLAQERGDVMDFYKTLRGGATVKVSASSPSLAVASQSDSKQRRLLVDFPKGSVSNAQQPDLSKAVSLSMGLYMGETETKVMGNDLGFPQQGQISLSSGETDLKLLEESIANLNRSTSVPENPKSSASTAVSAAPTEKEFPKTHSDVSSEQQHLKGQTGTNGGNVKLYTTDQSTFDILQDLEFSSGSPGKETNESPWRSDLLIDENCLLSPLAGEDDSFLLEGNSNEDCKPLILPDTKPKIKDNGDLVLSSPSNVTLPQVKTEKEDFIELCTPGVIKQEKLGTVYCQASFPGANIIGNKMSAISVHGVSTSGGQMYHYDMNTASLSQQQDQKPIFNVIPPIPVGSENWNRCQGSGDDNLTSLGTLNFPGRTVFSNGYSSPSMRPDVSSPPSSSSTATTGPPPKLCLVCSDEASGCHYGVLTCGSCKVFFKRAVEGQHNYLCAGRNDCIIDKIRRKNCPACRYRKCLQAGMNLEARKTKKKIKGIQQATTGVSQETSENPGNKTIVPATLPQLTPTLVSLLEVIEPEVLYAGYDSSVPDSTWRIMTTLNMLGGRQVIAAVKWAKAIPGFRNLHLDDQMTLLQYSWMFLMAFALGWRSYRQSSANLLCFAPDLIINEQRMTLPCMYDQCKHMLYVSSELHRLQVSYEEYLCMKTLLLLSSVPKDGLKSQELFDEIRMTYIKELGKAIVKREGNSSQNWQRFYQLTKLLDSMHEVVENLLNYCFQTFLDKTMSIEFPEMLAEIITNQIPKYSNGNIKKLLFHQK

Row | SMILES | outcome | AC50
1 | CC(C)COP(=O)(OCC(C)C)OCC(C)C | inactive | –
2 | O=P(O)(Oc1ccccc1)Oc1ccccc1 | inactive | –
3 | C=CCN(CC=C)C(=O)C(Cl)Cl | inactive | –
4 | CC(Cc1ccc(C(C)(C)C)cc1)CN1C[C@@H](C)O[C@@H](C)C1 (stereo not given in full) | inactive | –
5 | C=C(Cl)Cl | inactive | –
6 | CCOC(=O)C1OC1(C)c1ccccc1 (stereo not given) | inactive | –
7 | O=[N+]([O-])c1cc([N+](=O)[O-])c2ccccc2c1 | inactive | –
8 | CC(C)CCCCCCCOC(=O)c1ccccc1C(=O)OCCCCCCCC(C)C | inactive | –
9 | CNC(=N[N+](=O)[O-])NCC1CCOC1 (stereo not given) | inactive | –
10 | ClC1=C(Cl)[C@]2(Cl)[C@@H]3[C@@H](Cl)[C@H](Cl)C[C@@H]3[C@@]1(Cl)C2(Cl)Cl | inactive | –
11 | CCCCCCC1CCOC1=O (stereo not given) | inactive | –
12 | C[N+](C)=CCl | inactive | –
13 | CC(C)CCCCCCCOP(=O)(Oc1ccccc1)Oc1ccccc1 | inactive | –
14 | CC(O)CN(CC(C)O)CC(C)O (stereo not given) | inactive | –
15 | O=[N+]([O-])c1cc(C(F)(F)F)c(Cl)c([N+](=O)[O-])c1Cl | – | 33.4 µM (active)
16 | CNC(=O)Oc1cc(C)c(SC)c(C)c1 | inactive | –
17 | [CH3][Sn]([Cl])([Cl])[Cl] | inactive | –
18 | Nc1ccccc1C(=O)OCCc1ccccc1 | inactive | –
19 | CC(C)(C)C(O)C(Oc1ccc(-c2ccccc2)cc1)n1cncn1 (stereo not given) | inactive | –
20 | CCCC=NO | inactive | –

Row | SMILES | outcome | AC50
21 | O=CNC(N1CCN(C(NC=O)C(Cl)(Cl)Cl)CC1)C(Cl)(Cl)Cl (stereo not given) | inactive | –
22 | CC1CCCC1.[C-]#[O+].[C-]#[O+].[C-]#[O+].[Mn] | inactive | –
23 | CN(C)CCC#N | inactive | –
24 | CC(C)C#N | inactive | –
25 | c1ccc(Nc2ccc3ccccc3c2)cc1 | inactive | –
26 | CCOP(=O)(OCC)OCC | inactive | –
27 | BrCBr | inactive | –
28 | Oc1ccc(C2(c3ccc(O)cc3)c3ccccc3-c3ccccc32)cc1 | inactive | –
29 | c1ccc(P(c2ccccc2)c2ccccc2)cc1 | inactive | –
30 | CC(C)(c1cc(Cl)c(O)c(Cl)c1)c1cc(Cl)c(O)c(Cl)c1 | inactive | –
31 | C[C@]12CCC(=O)C(O)=C1CC[C@@H]1[C@@H]2CC[C@]2(C)C(=O)CC[C@@H]12 | inactive | –
32 | CN(C)N | inactive | –
33 | N#CCCCCC#N | inactive | –
34 | Cl/C=C\CCl | inactive | –
35 | COC(=O)c1ccccc1S(=O)(=O)NC(=O)Nc1nc(C)cc(C)n1 | inactive | –
36 | c1cc(OCC2CO2)ccc1Cc1ccc(OCC2CO2)cc1 (stereo not given) | inactive | –
37 | Nc1c(Cl)c(Cl)c(Cl)c(Cl)c1Cl | inactive | –
38 | C=CCc1ccc(OC(=O)Cc2ccccc2)c(OC)c1 | inactive | –
39 | CCC(C)(C)O | inactive | –
40 | N#Cc1cc(I)c(O)c(I)c1 | inactive | –
